From PubChem BioAssay (NCATS) come the findings set out here.

Experiment [1] concerns the target Tyrosyl-DNA phosphodiesterase 1 (Homo sapiens) (UniProt Q9NUW8). In words: Confirmation Assay for Inhibitors of Tyrosyl-DNA Phosphodiesterase (TDP1) (AID 489007). Further: potency means the concentration at half of the fitted maximal effect; nearly all actives have a fitted effect of over 40% in size. As to conditions: recombinant human TDP1 enzymatic activity, dose-response. The method, boiled down:
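Recombinant E. coli-expressed Tdp1 (1 nM final) was preincubated with compounds 15 min at room temperature, then reacted 5 min with 15 nM 5'-biotin/3'-phosphotyrosine-FITC DNA substrate; cleavage read as loss of AlphaScreen signal (10 ug/ml beads, 10 min).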

The nature of experiment [2]: Confirmatory screen GU Rhodamine qHTS for Zika virus inhibitors qHTS (AID 1347157). Further: nearly all actives have a fitted effect of over 70% in size. Further: potency means the concentration at half of the fitted maximal effect.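 On activity change, negative = inhibition: plate controls were no-inhibitor wells for no effect and no-enzyme wells for full effect.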 The settings on record: purified enzyme assay, Rhodamine110 substrate fluorescence, 15 min; series mostly up to 114 µM. In a few lines:
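Percent inhibition came from the 15-min rise in Rhodamine110 fluorescence (1.5 microM substrate, ~15% conversion), normalized to no-inhibitor and no-enzyme wells and Hill-fitted. Unlinked protease, 25 nM, pH 8.0 Tris buffer; compounds up to 114 microM, 15-min preincubation.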

Experiment [3] can be described thus: ZIKV-mCherry secondary qHTS for Zika virus inhibitors (AID 1347158). Further: top concentration of the series differs between compounds. As to conditions: Vero cells, ZIKV-mCherry infection imaging, 48-72 h; series mostly up to 49.2 µM. In a few lines:
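Vero cells, 5,000/well, plated overnight at 37 °C, then compound added and infected with recombinant ZIKV-mCherry at MOI 1 for 48-72 h. PFA-fixed, Hoechst nuclear stain, high-content imaging; cells with mCherry intensity above 450 RFU scored infected, reported as percent infection.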
(In general: In qHTS, concentration-response curves come from the screen itself.)

Experiment [4] can be described thus: Confirmatory screen NINDS Rhodamine qHTS for Zika virus inhibitors (AID 1347161). Further: nearly all actives have a fitted effect of over 60% in size. Further: potency means the concentration at half of the fitted maximal effect.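 On activity change, negative = inhibition: purified Zika NS2B-NS3 protease with linked NS2B cofactor domain and Rhodamine110 peptide substrate; plate controls were no-inhibitor control for no effect and no-enzyme control for full effect.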 As to conditions: purified enzyme assay, Rhodamine110 substrate fluorescence, 15 min; series mostly up to 114 µM. In a few lines:
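Single-chain NS2B-NS3 protease, 25 nM, pH 8.0; compounds preincubated 15 min. Activity: Rhodamine110 release from 1.5 microM substrate over 15 min, room temperature, data fitted to 4-parameter Hill.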

For experiment [5], the system named is Zika virus NS2B-NS3 protease (linked). Briefly: 384 well plate NINDS AMC confirmatory qHTS for Zika virus inhibitors (AID 1347163). Further: nearly all actives have a fitted effect of over 50% in size. Further: potency means the concentration at half of the fitted maximal effect.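 On activity change, negative = inhibition: linked protease at 5 30 or 60 nM final depending on run; fluorescence of AMC released from Ac-VKTGKR-AMC peptide cleaved by the protease; top concentration of the series differs between compounds; 0% = no-inhibitor control and -100% = no-enzyme control.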 As to conditions: Recombinant NS2B-NS3 protease, Ac-VKTGKR-AMC fluorescence; series mostly up to 1 mM. In a few lines:
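Linked protease 5/30/60 nM final; cpds up to 1 mM final, ~15 min preinc. Substrate Ac-VKTGKR-AMC 30 microM final. RT, dark, 25 min; FI ex 355/em 460; normalized to no-enzyme/no-inhibitor ctrls.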

Experiment [6] in a line: Tertiary RLuc qRT-PCR qHTS assay for Zika virus inhibitors (AID 1347169). Further: top concentration of the series differs between compounds; on the % scale 0 is the no-effect control and ±100 the full control effect; nearly all actives have a fitted effect of over 55% in size. The settings on record: infected Vero cells, reporter luminescence, 48-72 h; series mostly up to 1.74 µM. In a few lines:
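Orthogonal cell-based readout: luminescence measured 1-1.5 hrs after adding live-cell Renilla substrate to Vero cells that had been infected with ZIKV-RLuc (MOI 1-2) post-compound, incubated 48-72 hrs at 37 degrees C.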

For experiment [7], the target named is N-terminal Xaa-Pro-Lys N-methyltransferase 1 (Homo sapiens) (UniProt Q9BV86). In words: Confirmatory qHTS for Inhibitors of N-terminal methyltransferase 1 (NTMT1): MTaseGlo Assay (AID 1645874).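 Further: luminescence from SAH made as NTMT1 methylates SPKRIA peptide using SAM; 0% = DMSO control and -100% = no-enzyme control; nearly all actives have a fitted effect of over 65% in size.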 The settings on record: NTMT1 enzyme, MTase-Glo SAH luminescence; series mostly up to 100 µM. In a few lines: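 Preincubation of NTMT1 (125 nM) plus SAM (100 uM) with test compounds lasted 15 min; methylation of 1 uM SPKRIA then proceeded 30 min in the dark at room temperature. Luciferase signal reported SAH produced.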

The target in experiment [8] is Rap guanine nucleotide exchange factor 4 (Homo sapiens) (UniProt Q8WZA2). In words: Confirmatory qHTS for agonist of cAMP-regulated guanine nucleotide exchange factor 4 (EPAC2) (AID 1645884).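 Further: nucleotide exchange releases bodipy-GDP from Rap1 and this lowers its fluorescence; on the % scale 0 is the no-effect control and ±100 the full control effect; nearly all actives have a fitted effect of over 65% in size.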 As to conditions: EPAC2 GEF activity, Rap1B-BODIPY-GDP fluorescence, percent relative to cAMP agonist control; series mostly up to 154 µM.
Experiment [9] shares this target. In words: Confirmatory qHTS for antagonist of cAMP-regulated guanine nucleotide exchange factor 4 (EPAC2) (AID 1645885). Further: on the % scale 0 is the no-effect control and ±100 the full control effect; nearly all actives have a fitted effect of over 25% in size. As to conditions: EPAC2 Rap1B-BODIPY-GDP exchange fluorescence, biochemical; series mostly up to 114 µM.
Experiment [10] addresses Rap guanine nucleotide exchange factor 3 (Homo sapiens) (UniProt O95398). In words: Counterscreen qHTS for antagonist of cAMP-regulated guanine nucleotide exchange factor 3 (EPAC1) (AID 1645888).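 Further: fluorescence loss as bound BODIPY-GDP is released from Rap1B; % of control where 0% means no effect.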 As to conditions: Rap1B-BODIPY-GDP nucleotide exchange, fluorescence; series mostly up to 154 µM. In a few lines:
(§1)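 Rap1B-BODIPY-GDP 250 nM + GDP 50 uM; cpds 7-pt, final 9.74 nM–152 uM (activator mode) or from 7.32 nM upwards (inhibitor mode); RT; FI 480/540 nm at 5 and 30 min, then ± cAMP, reread.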
In general terms: A counterscreen serves to expose hits that act by an unwanted route or on another target.

For experiment [11] the target is unchanged. Briefly: Counterscreen qHTS for agonist of cAMP-regulated guanine nucleotide exchange factor 3 (EPAC1) (AID 1645889). Further: potency means the concentration at half of the fitted maximal effect; nearly all actives have a fitted effect of over 40% in size. The settings on record: EPAC1 Rap1B-BODIPY-GDP exchange, fluorescence; series mostly up to 154 µM. In a few lines:
as §1

Experiment [12] deals with Cytochrome P450 3A4 (Homo sapiens) (UniProt P08684). In words: qHTS Assay for Activators of Cytochrome P450 3A4 (AID 885). Further: nearly all actives have a fitted effect of over 65% in size. As to conditions: recombinant CYP3A4, Luciferin-PPXE luminescence, 60 min; series mostly up to 57.1 µM. In a few lines: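 Steps: enzyme/substrate mix dispensed; compound added, 10 min RT; NADPH regeneration solution added, 60 min RT; luciferin detection buffer stops reaction; 20 min later luminescence measured.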

Experiment [13] can be described thus: Confirmation and Secondary Assay for Modulators of Hemoglobin Beta Chain Splicing at IVS2 654 locus (AID 910).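 Further: HeLa cells stably carrying EGFP split by mutant beta-globin IVS2-654 intron; per-well total GFP intensity by laser scanning cytometry after 2-day treatment; % of control where 0% means no effect.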 The settings on record: HeLa EGFP-654 splicing reporter, GFP fluorescence, 48 h; series mostly up to 46.1 µM. The method, boiled down:
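Readout: per-well total peak green fluorescence (488 nm ex, 500–520 nm em) from objects 5–250 µm, reflecting correct splicing of an EGFP-654 reporter. Compounds were applied for 2 days at 37 °C to overnight-plated HeLa EGFP-654 cells; controls were DMSO and 500 nM IVS2-654 PNA.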

Experiment [14] is described as follows: Confirmation and Secondary Assay for Modulators of Hemoglobin Beta Chain Splicing at IVS2 705 locus (AID 930).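 Further: HeLa cells stably expressing the EGFP-705 splicing reporter; GFP fluorescence per well restored by corrected splicing of the IVS2-705 intron in EGFP; % of control where 0% means no effect.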 The settings on record: HeLa EGFP-705 splicing reporter, GFP fluorescence, 48 h; series mostly up to 46.1 µM. In a few lines: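 HeLa EGFP-705 reporter; 500 cells/well, o/n 37C 5% CO2; cpd 2 d; 488 ex/500-520 em laser scan; total peak GFP intensity/well. Ref: 500 nM […] antisense PNA.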

Experiment [15] is described as follows: qHTS Assay for Lipid Storage Modulators (AID 1519; calls by dose curve; on activity change, negative = inhibition: on the % scale 0 is the no-effect control and ±100 the full control effect). The settings on record: Drosophila S3 cells, BODIPY lipid droplet/cell ratio, laser cytometry, cells loaded with oleic acid. In a few lines: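 Cells seeded at 5,000 per well were treated with compounds over a concentration series and loaded with oleic acid (400 uM, as added). Lipid droplet fluorescence (488 nm excitation, 500-530 nm channel) was read by laser-scanning cytometry and normalized to 20 uM Triacsin C.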

For experiment [16], the system named is Zika virus NS2B-NS3 protease (linked construct). In words: 384 well plate NINDS Rhodamine confirmatory qHTS for Zika virus inhibitors (AID 1347164). Further: nearly all actives have a fitted effect of over 65% in size. Further: potency means the concentration at half of the fitted maximal effect.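 On activity change, negative = inhibition: top concentration of the series differs between compounds; plate controls were no-inhibitor control for no effect and no-enzyme control for full effect.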 The settings on record: rhodamine-110 peptide substrate fluorescence; series mostly up to 1 mM. The method, boiled down: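 Fluorescence at 485/538 nm was measured 25 minutes after adding 10 microM Ac-LKRR-Rd substrate, in the dark at room temperature. The protease (5, 30 or 60 nM final) had been preincubated ~15 minutes with compound; aprotinin as control.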

SMILES strings stand for the structures. Inconclusive results are not listed. Active and inactive are the calls of the source. Unless noted, the call rests on the fitted dose curve; in most records, active means well fitted curve in the direction sought with a large enough effect; inconclusive means small, poorly fitted or top-dose-only effect, or another doubt; inactive means no such curve, though single readings can be large; an effect the other way counts as inactive or inconclusive.

Sequence of Tyrosyl-DNA phosphodiesterase 1 (Homo sapiens) (Q9NUW8 whole entry, looked up): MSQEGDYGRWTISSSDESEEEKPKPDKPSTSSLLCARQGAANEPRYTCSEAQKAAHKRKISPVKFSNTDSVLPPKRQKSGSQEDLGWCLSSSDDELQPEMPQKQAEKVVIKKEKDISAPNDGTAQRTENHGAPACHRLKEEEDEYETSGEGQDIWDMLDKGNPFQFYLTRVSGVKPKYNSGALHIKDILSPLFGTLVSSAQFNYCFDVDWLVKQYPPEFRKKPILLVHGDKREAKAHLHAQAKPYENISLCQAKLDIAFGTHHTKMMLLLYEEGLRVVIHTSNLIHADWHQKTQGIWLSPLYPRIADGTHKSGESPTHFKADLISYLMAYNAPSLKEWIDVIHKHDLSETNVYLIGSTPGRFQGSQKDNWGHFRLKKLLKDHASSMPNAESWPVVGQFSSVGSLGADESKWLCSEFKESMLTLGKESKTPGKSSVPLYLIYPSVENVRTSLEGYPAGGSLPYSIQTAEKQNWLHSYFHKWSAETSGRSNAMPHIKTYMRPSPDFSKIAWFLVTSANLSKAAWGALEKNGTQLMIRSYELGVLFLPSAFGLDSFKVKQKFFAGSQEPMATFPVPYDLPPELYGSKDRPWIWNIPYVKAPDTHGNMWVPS
Sequence of Rap guanine nucleotide exchange factor 4 (Homo sapiens) (Q8WZA2 whole entry, looked up): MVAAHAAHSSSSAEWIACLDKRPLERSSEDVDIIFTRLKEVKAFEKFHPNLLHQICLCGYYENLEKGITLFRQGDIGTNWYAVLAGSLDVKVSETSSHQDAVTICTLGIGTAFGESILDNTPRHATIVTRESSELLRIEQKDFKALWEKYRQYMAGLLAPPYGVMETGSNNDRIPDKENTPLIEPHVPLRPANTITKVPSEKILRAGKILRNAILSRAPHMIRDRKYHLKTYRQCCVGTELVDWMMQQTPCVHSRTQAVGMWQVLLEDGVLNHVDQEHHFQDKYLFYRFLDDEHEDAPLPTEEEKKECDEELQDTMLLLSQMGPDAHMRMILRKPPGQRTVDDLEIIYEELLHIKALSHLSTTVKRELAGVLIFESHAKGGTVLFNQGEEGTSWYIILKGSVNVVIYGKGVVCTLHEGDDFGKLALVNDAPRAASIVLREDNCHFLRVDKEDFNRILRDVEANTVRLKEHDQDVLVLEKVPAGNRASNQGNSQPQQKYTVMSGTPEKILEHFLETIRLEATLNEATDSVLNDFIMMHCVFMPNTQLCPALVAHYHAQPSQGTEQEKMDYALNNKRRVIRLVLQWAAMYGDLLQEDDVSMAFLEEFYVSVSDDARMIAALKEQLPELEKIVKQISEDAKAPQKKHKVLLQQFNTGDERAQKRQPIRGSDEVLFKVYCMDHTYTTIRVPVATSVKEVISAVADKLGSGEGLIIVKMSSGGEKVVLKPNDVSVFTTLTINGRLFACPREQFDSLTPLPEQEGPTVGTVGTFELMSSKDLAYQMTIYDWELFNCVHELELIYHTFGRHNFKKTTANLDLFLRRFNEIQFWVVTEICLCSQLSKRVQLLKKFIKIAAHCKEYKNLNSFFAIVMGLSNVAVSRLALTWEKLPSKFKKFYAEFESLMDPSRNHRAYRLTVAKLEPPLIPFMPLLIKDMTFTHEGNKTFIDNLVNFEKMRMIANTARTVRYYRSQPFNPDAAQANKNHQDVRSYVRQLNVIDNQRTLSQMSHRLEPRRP
Sequence of Rap guanine nucleotide exchange factor 3 (Homo sapiens) (O95398 whole entry, looked up): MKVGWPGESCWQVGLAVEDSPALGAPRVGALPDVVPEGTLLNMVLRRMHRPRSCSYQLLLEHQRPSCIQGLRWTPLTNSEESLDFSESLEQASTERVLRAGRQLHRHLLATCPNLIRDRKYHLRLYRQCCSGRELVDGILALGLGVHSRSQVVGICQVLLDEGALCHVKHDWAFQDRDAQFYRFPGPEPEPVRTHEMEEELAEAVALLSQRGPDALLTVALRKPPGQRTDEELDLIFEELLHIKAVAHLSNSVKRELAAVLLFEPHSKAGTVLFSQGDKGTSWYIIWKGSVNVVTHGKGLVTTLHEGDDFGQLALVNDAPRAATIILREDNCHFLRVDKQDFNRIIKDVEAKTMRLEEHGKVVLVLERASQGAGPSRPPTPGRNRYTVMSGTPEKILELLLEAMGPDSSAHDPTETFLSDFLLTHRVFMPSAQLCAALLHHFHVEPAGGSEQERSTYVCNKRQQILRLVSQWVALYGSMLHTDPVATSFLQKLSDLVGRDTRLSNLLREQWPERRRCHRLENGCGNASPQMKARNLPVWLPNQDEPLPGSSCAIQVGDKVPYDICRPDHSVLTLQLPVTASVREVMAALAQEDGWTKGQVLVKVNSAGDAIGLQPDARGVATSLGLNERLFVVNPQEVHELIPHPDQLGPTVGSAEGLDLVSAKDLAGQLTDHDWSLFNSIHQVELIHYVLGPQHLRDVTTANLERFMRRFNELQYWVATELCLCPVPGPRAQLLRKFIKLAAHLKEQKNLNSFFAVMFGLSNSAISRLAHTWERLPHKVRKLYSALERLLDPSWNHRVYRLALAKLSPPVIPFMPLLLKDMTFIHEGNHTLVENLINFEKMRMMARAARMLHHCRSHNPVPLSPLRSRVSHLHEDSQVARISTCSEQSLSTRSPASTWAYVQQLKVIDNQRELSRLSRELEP
Sequence of N-terminal Xaa-Pro-Lys N-methyltransferase 1 (Homo sapiens) (Q9BV86 whole entry, looked up): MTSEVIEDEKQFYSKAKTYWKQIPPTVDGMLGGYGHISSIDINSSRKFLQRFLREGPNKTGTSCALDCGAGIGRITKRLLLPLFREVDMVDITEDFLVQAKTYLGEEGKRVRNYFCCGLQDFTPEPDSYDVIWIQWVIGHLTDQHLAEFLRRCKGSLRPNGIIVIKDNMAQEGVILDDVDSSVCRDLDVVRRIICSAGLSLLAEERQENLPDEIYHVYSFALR
Sequence of Cytochrome P450 3A4 (Homo sapiens) (P08684 whole entry, looked up): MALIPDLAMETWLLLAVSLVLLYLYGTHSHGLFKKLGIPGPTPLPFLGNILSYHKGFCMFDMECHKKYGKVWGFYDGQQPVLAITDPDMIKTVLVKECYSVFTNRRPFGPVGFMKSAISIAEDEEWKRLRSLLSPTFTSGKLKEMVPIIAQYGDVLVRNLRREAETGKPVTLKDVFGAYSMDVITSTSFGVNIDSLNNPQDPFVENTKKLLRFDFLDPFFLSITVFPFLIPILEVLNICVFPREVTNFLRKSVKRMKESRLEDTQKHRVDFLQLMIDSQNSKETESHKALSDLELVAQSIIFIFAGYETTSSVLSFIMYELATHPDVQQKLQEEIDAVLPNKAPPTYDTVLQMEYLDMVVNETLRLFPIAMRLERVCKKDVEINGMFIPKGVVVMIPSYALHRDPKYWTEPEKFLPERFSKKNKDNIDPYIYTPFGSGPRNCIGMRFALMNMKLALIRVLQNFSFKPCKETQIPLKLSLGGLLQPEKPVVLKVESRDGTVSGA

As for `N#C/C(=C\c1ccc(-c2ccc(Cl)c(C(=O)O)c2)o1)c1nc2ccccc2[nH]1`, the Potency in [1] is 112 µM (active); in experiment [2] it was 25.1 µM (active); in experiment [4] it was 22.4 µM (active); in [5] it was 126 µM (active); in experiment [11], 79.4 µM (active). Also, the Potency result in [3], in [6] and in experiment [7] was “inactive” in each case. The compound was classed as inactive in [8] and in [10]. Besides, the activity change, negative = inhibition in experiment [9] was -25.6% [at 12.7 µM] (inactive).

Regarding `CCOC(=O)c1ccc(CN(Cc2ccc(F)cc2)S(=O)(=O)c2cc(C(=O)Nc3cccc(C(F)(F)F)c3)ccc2F)cc1`, the Potency result in experiment [2] and in [4] was “inactive” in each case.

`CC(C)(C)c1ccc(C(=O)Nc2ccc(C(=O)OCc3cc(=O)n4ccsc4n3)cc2)cc1`: the Potency entry in experiment [2] was “inactive”.

In the case of `O=c1c(-c2cc(O)c(O)c(O)c2)coc2cc(O)c(O)c(O)c12`, the Potency result in experiment [12] and in experiment [3] was “inactive” each time. For the same compound, the outcome in experiment [13] and in [14] was inactive. The activity change, negative = inhibition in experiment [15] (at 57.5 µM (top of the series)) was 15.6% (inactive). The max response in experiment [15] (measured here: cell count channel max response) was 7.38%; in experiment [15] (measured here: lipid channel max response), 21.8%. Moreover, the Potency in [1] is 0.282 µM (active); in [2], 22.4 µM (active); in experiment [4] it was 12.6 µM (active); in experiment [16] it was 126 µM (active).

Consider `CCN(Cc1cccc(S(=O)(=O)O)c1)c1ccc(C(=C2C=CC(=[N+](CC)Cc3cccc(S(=O)(=O)O)c3)C=C2)c2ccc(O)cc2S(=O)(=O)O)cc1`, for which the results for the Potency in experiment [2], in [4] and in experiment [5] were 4.47 µM (active), 3.55 µM (active) and 63.1 µM (active), respectively. Besides, the Potency entry in [3] is “inactive”.

`O=C(Nc1cccc(C(=O)OCc2cc(=O)n3nc(C4CC4)sc3n2)c1)c1cccc(Cl)c1`: the Potency in experiment [2] is 56.2 µM (active). Further, the Potency entry in [3] was “inactive”.

Regarding `CCOC(=O)c1ccc(CN(Cc2ccccc2C)S(=O)(=O)c2ccc(F)c(C(=O)Nc3cccc(OC)c3)c2)cc1`, the Potency entry in experiment [2] and in experiment [4] was “inactive” in each case.

Consider `O=C(OCc1cc(=O)n2nc(C3CC3)sc2n1)c1ccc(NC(=O)c2ccccc2Cl)cc1`, for which the Potency in experiment [2] is 50.1 µM (active). Moreover, the Potency result in [5], in [16] and in experiment [6] was “inactive” each time.

Regarding `O=C(O)c1ccc(NS(=O)(=O)c2ccc(Cl)c(C(=O)Nc3ccccc3)c2)cc1`, the Potency entry in experiment [2], in [4] and in experiment [6] was “inactive” each time.

`O=C(COC(=O)c1cccc(NC(=O)c2ccc(Br)cc2)c1)c1ccc(Cl)cc1`: the Potency entry in [2] and in experiment [6] was “inactive” throughout.
